# Reference: the supplement of paper PMC8728848
# Shown is part of a subset that was picked to be rich in the strongest signals.
# Experiments:
# Assay in all cases: glycan array binding signal (z-score within array); higher = stronger binding
# Details in all cases: glycan notation: IUPAC condensed, linker removed
# [1] = target: Fuc(a1-2)Gal(b1-3)[Fuc(a1-4)]GlcNAc(b1-2)Man(a1-3)[Fuc(a1-2)Gal(b1-3)[Fuc(a1-4)]GlcNAc(b1-2)Man(a1-3)]Man(b1-4)GlcNAc(b1-4)GlcNAc
# In short: (§1)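 From the Consortium for Functional Glycomics database, 3228 arrays were curated, keeping only those whose protein sequence was available. Binding is given as a within-array Z-score averaged across arrays sharing a protein sequence and across linkers. Negative Z-scores can be read as non-binding.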
# [2] = target: Fuc(a1-2)Gal(b1-4)Glc
# In short: as §1
# [3] = target: Fuc(a1-2)Gal(b1-4)GlcNAc(b1-2)[Fuc(a1-2)Gal(b1-4)GlcNAc(b1-4)]Man(a1-3)[Fuc(a1-2)Gal(b1-4)GlcNAc(b1-2)Man(a1-6)]Man(b1-4)GlcNAc(b1-4)GlcNAc
# In short: as §1
# [4] = target: Fuc(a1-2)Gal(b1-4)GlcNAc(b1-6)GalNAc
# In short: as §1
# [5] = target: Fuc(a1-2)Gal(b1-4)[Fuc(a1-3)]GlcNAc(b1-2)Man(a1-3)[Fuc(a1-2)Gal(b1-4)[Fuc(a1-3)]GlcNAc(b1-2)Man(a1-6)]Man(b1-4)GlcNAc(b1-4)[Fuc(a1-6)]GlcNAc
# In short: as §1
# [6] = target: Fuc(a1-2)[Gal(a1-3)]Gal(b1-3)GlcNAc(b1-2)Man(a1-3)[Fuc(a1-2)[Gal(a1-3)]Gal(b1-3)GlcNAc(b1-2)Man(a1-6)]Man(b1-4)GlcNAc(b1-4)GlcNAc
# In short: as §1
# [7] = target: Fuc(a1-2)[Gal(a1-3)]Gal(b1-4)GlcNAc(b1-2)Man
# In short: as §1
# [8] = target: Fuc(a1-3)GlcNAc
# In short: as §1
# [9] = target: Fuc(a1-3)[Gal3S(b1-4)]GlcNAc6S
# In short: as §1
# [10] = target: Fuc(b1-3)GlcNAc
# In short: as §1
# [11] = target: Gal(a1-3)Gal(b1-4)GlcNAc(b1-2)Man(a1-3)[Gal(a1-3)Gal(b1-4)GlcNAc(b1-2)Man(a1-6)]Man(b1-4)GlcNAc(b1-4)GlcNAc
# In short: as §1
# [12] = target: Gal(a1-3)GalNAc
# In short: as §1
# [13] = target: Gal(a1-4)Gal(b1-3)GlcNAc(b1-2)Man(a1-3)[Gal(a1-4)Gal(b1-3)GlcNAc(b1-2)Man(a1-6)]Man(b1-4)GlcNAc(b1-4)GlcNAc
# In short: as §1
# [14] = target: Gal(a1-4)Gal(b1-4)GlcNAc
# In short: as §1
# [15] = target: Gal(a1-4)Gal(b1-4)GlcNAc(b1-2)Man(a1-3)[Gal(a1-4)Gal(b1-4)GlcNAc(b1-2)Man(a1-6)]Man(b1-4)GlcNAc(b1-4)GlcNAc
# In short: as §1
# [16] = target: Gal(a1-4)Gal(b1-4)GlcNAc(b1-3)Gal(b1-4)Glc
# In short: as §1
# [17] = target: Gal(a1-6)Glc
# In short: as §1
# [18] = target: Gal(b1-2)Gal
# In short: as §1
# [19] = target: Gal(b1-3)Gal(b1-4)GlcNAc
# In short: as §1
# [20] = target: Gal(b1-3)GalNAc(a1-3)[Fuc(a1-2)]Gal(b1-4)Glc
# In short: as §1
# [21] = target: Gal(b1-3)GalNAc(a1-3)[Fuc(a1-2)]Gal(b1-4)GlcNAc
# In short: as §1
# [22] = target: Gal(b1-3)GalNAc(b1-4)Gal(b1-4)Glc
# In short: as §1
# [23] = target: Gal(b1-3)GlcNAc(b1-3)Gal(b1-4)GlcNAc(b1-6)[Gal(b1-3)GlcNAc(b1-3)]Gal(b1-4)Glc
# In short: as §1
# [24] = target: Gal(b1-3)[Fuc(a1-4)]GlcNAc(b1-2)Man
# In short: as §1
# [25] = target: Gal(b1-4)GlcNAc(b1-2)Man
# In short: as §1
# [26] = target: Gal(b1-4)GlcNAc(b1-2)[Gal(b1-4)GlcNAc(b1-6)]Man(a1-6)[Gal(b1-4)GlcNAc(b1-2)Man(a1-3)]Man(b1-4)GlcNAc(b1-4)GlcNAc
# In short: as §1
# [27] = target: Gal(b1-4)GlcNAc(b1-3)Gal(b1-3)GlcNAc
# In short: as §1
# [28] = target: Gal(b1-4)GlcNAc(b1-3)Gal(b1-4)GlcNAc(b1-3)Gal(b1-4)GlcNAc(b1-3)Gal(b1-4)GlcNAc(b1-2)Man(a1-3)[Gal(b1-4)GlcNAc(b1-3)Gal(b1-4)GlcNAc(b1-3)Gal(b1-4)GlcNAc(b1-3)Gal(b1-4)GlcNAc(b1-2)Man(a1-6)]Man(b1-4)GlcNAc(b1-4)GlcNAc
# In short: as §1
# [29] = target: Gal3S6S(b1-4)GlcNAc
# In short: as §1
# [30] = target: GalNAc(b1-3)Gal(a1-4)Gal(b1-4)GlcNAc
# In short: as §1
# [31] = target: GalNAc(b1-4)GlcNAc
# In short: as §1
# [32] = target: GalNAc3S(b1-4)GlcNAc
# In short: as §1
# [33] = target: Glc(a1-6)Glc(a1-6)Glc
# In short: as §1
# [34] = target: GlcNAc(a1-4)Gal(b1-3)GlcNAc
# In short: as §1
# [35] = target: GlcNAc(a1-4)Gal(b1-4)GalNAc
# In short: as §1
# [36] = target: GlcNAc(b1-3)Gal(b1-4)GlcNAc(b1-3)Gal(b1-4)GlcNAc(b1-2)Man(a1-3)[GlcNAc(b1-3)Gal(b1-4)GlcNAc(b1-3)Gal(b1-4)GlcNAc(b1-2)Man(a1-6)]Man(b1-4)GlcNAc(b1-4)[Fuc(a1-6)]GlcNAc
# In short: as §1
# [37] = target: GlcNAc(b1-3)Man
# In short: as §1
# [38] = target: GlcNAc(b1-4)Gal(b1-4)GlcNAc
# In short: as §1
# [39] = target: Man(a1-3)[Man(a1-6)]Man(a1-6)[Man(a1-3)]Man
# In short: as §1
# [40] = target: Man(b1-4)GlcNAc
# In short: as §1
# [41] = target: Neu5Ac(a2-3)Gal(b1-3)GlcNAc(b1-4)Gal(b1-4)Glc
# In short: as §1
# [42] = target: Neu5Ac(a2-3)Gal(b1-4)GlcNAc(b1-2)[Neu5Ac(a2-3)Gal(b1-4)GlcNAc(b1-4)]Man(a1-3)[GlcNAc(b1-4)][Neu5Ac(a2-3)Gal(b1-4)GlcNAc(b1-4)Man(a1-6)]Man(b1-4)GlcNAc(b1-4)GlcNAc
# In short: as §1
# [43] = target: Neu5Ac(a2-3)Gal(b1-4)GlcNAc(b1-3)Gal
# In short: as §1
# [44] = target: Neu5Ac(a2-3)Gal(b1-4)GlcNAc6S
# In short: as §1
# [45] = target: Neu5Ac(a2-3)Gal(b1-4)[Fuc(a1-3)]GlcNAc6S
# In short: as §1
# [46] = target: Neu5Ac(a2-6)Gal(b1-4)GlcNAc(b1-2)Man(a1-3)Man(b1-4)GlcNAc(b1-4)GlcNAc
# In short: as §1
# [47] = target: Neu5Ac(a2-6)Gal(b1-4)GlcNAc(b1-2)Man(a1-3)[Gal(b1-4)GlcNAc(b1-2)Man(a1-6)]Man(b1-4)GlcNAc(b1-4)GlcNAc
# In short: as §1
# [48] = target: Neu5Ac(a2-6)Gal(b1-4)GlcNAc(b1-2)[Neu5Ac(a2-6)Gal(b1-4)GlcNAc(b1-4)]Man(a1-3)[GlcNAc(b1-4)][Neu5Ac(a2-6)Gal(b1-4)GlcNAc(b1-2)[Neu5Ac(a2-6)Gal(b1-4)GlcNAc(b1-6)]Man(a1-6)]Man(b1-4)GlcNAc(b1-4)GlcNAc
# In short: as §1
# [49] = target: Neu5Ac(a2-6)Gal(b1-4)GlcNAc(b1-2)[Neu5Ac(a2-6)Gal(b1-4)GlcNAc(b1-6)]Man(a1-6)[Neu5Ac(a2-6)Gal(b1-4)GlcNAc(b1-2)Man(a1-3)][GlcNAc(b1-4)]Man(b1-4)GlcNAc(b1-4)GlcNAc
# In short: as §1
# [50] = target: Neu5Ac(a2-6)Gal(b1-4)GlcNAc(b1-3)Gal(b1-4)GlcNAc(b1-6)[Gal(b1-3)]GalNAc
# In short: as §1
# [51] = target: Neu5Ac(a2-8)Neu5Ac(a2-3)Gal(b1-4)Glc
# In short: as §1
# [52] = target: Neu5Gc(a2-3)Gal(b1-3)[Fuc(a1-4)]GlcNAc
# In short: as §1
# [53] = target: Neu5Gc(a2-3)Gal(b1-4)GlcNAc(b1-3)Gal(b1-4)GlcNAc(b1-2)Man(a1-3)[Neu5Gc(a2-3)Gal(b1-4)GlcNAc(b1-3)Gal(b1-4)GlcNAc(b1-2)Man(a1-6)]Man(b1-4)GlcNAc(b1-4)GlcNAc
# In short: as §1
# [54] = target: Neu5Gc(a2-6)GalNAc
# In short: as §1
binder,measurement,setting,value
"Epa6 (Candida glabrata), Q6DTM7_CANGB (protein) MGSSHHHHHHSSGLVPRGSHMKDDYSSSLSNNNLGWTDPTEFPLGCSPNVTTPKNGLSMELYSYDYLKSGSNPCWDAAYLDPNYPRTGYKSHRLLAKVENVAGNINFYYHAPMGCTSLFDTLPQAYNYRTPLTMTNFTMLLYGYFKPKVTGYHTFTISADDLLFVNFGAGNAFDCCKRESSADDFGNYQAYAVWGSQTAKDDLTVHLDAGLYYPIRIFFNNRDNDGALSLTLKTESDPNPVIDFSDYFYSFDDTKDGCPGLVSYDTS",glycan array binding signal (z-score),[1],-0.229
same,glycan array binding signal (z-score),[2],-0.123
same,glycan array binding signal (z-score),[3],-0.318
same,glycan array binding signal (z-score),[4],-0.062
same,glycan array binding signal (z-score),[5],-0.257
same,glycan array binding signal (z-score),[6],0.454
same,glycan array binding signal (z-score),[7],0.197
same,glycan array binding signal (z-score),[8],-0.304
same,glycan array binding signal (z-score),[9],-0.263
same,glycan array binding signal (z-score),[10],-0.331
same,glycan array binding signal (z-score),[11],3.7
same,glycan array binding signal (z-score),[12],4.17
same,glycan array binding signal (z-score),[13],6.23
same,glycan array binding signal (z-score),[14],4.65
same,glycan array binding signal (z-score),[15],4.02
same,glycan array binding signal (z-score),[16],4.42
same,glycan array binding signal (z-score),[17],8.63
same,glycan array binding signal (z-score),[18],6.14
same,glycan array binding signal (z-score),[19],10
same,glycan array binding signal (z-score),[20],4.95
same,glycan array binding signal (z-score),[21],5.98
same,glycan array binding signal (z-score),[22],3.9
same,glycan array binding signal (z-score),[23],0.257
same,glycan array binding signal (z-score),[24],-0.112
same,glycan array binding signal (z-score),[25],-0.283
same,glycan array binding signal (z-score),[26],-0.198
same,glycan array binding signal (z-score),[27],-0.26
same,glycan array binding signal (z-score),[28],0.07
same,glycan array binding signal (z-score),[29],-0.306
same,glycan array binding signal (z-score),[30],-0.126
same,glycan array binding signal (z-score),[31],-0.234
same,glycan array binding signal (z-score),[32],-0.313
same,glycan array binding signal (z-score),[33],-0.312
same,glycan array binding signal (z-score),[34],-0.306
same,glycan array binding signal (z-score),[35],-0.297
same,glycan array binding signal (z-score),[36],-0.255
same,glycan array binding signal (z-score),[37],-0.263
same,glycan array binding signal (z-score),[38],-0.357
same,glycan array binding signal (z-score),[39],-0.281
same,glycan array binding signal (z-score),[40],-0.332
same,glycan array binding signal (z-score),[41],-0.269
same,glycan array binding signal (z-score),[42],-0.343
same,glycan array binding signal (z-score),[43],-0.336
same,glycan array binding signal (z-score),[44],-0.347
same,glycan array binding signal (z-score),[45],-0.347
same,glycan array binding signal (z-score),[46],-0.325
same,glycan array binding signal (z-score),[47],-0.301
same,glycan array binding signal (z-score),[48],-0.311
same,glycan array binding signal (z-score),[49],-0.33
same,glycan array binding signal (z-score),[50],0.25
same,glycan array binding signal (z-score),[51],-0.347
same,glycan array binding signal (z-score),[52],-0.331
same,glycan array binding signal (z-score),[53],-0.311
same,glycan array binding signal (z-score),[54],-0.311
